TDP1 cell noCPT: qHTS for Inhibitors of human tyrosyl-DNA phosphodiesterase 1 (TDP1): qHTS in cells in absence of CPT. DT40 Tdp1-/- hTDP1 cells, no CPT, ATP luminescence, 48 h. Potency, µM (highest dose often 46.2 µM), actives largely listed as inhibitors. actives 15% (n = 420,000). AID 686978, 2013; further: nearly all actives have a fitted effect of over 55% in size
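Compound effects on proliferation are scored in DT40 Tdp1-/-;hTDP1 cells in the absence of CPT. ATP levels (CellTiter-Glo luminescence) are recorded after a ≥48 hr, 37 °C incubation.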
HT1080 IDH1KD tx: HT-1080 IDH1 knockdown cell toxicity (counter line). HT-1080 IDH1 knockdown viability, ATP luminescence, 48 h. Potency, µM (highest dose often 46.1 µM), actives largely listed as cytotoxic. actives 2% (n = 360,000)
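Cytotoxicity counter-line: IDH1KD HT-1080, 48 h, CellTiter-Glo. Curves classed by r2, magnitude and activity.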
IL1B secr inh: inflammasome signaling inhibition, IL-1 beta readout; THP-1 LPS/ATP IL-1B secretion, AlphaLISA, 16 h; stronger effect = lower value; activity change, % at 57.5 µM; actives 4.7% (n = 360,000); in the data active means activity change below about -50%; inconclusive means mostly about -30% to -49%
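THP-1 cells pretreated 1 hr with compounds (up to 57.5 uM final), then stimulated with LPS (250 ng/mL final) plus ATP (1.25 mM final); secreted IL-1B measured by AlphaLISA after 16 hr, decreased signal indicating inhibition.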
TDP1 cell CPT: DT40-hTDP1 cell growth loss with CPT. Potency, µM (titrated, usually from 46.2 µM), actives largely listed as inhibitors. actives 12% (n = 420,000). chicken DT40 Tdp1-/-;hTDP1 cells + 20 nM CPT, ATP luminescence, 48 h; further: nearly all actives have a fitted effect of over 55% in size
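Chicken DT40 Tdp1-/- cells complemented with human TDP1, 400 cells/well, exposed to compounds plus 20 nM camptothecin for at least 48 h at 37 C; viability read as ATP content by CellTiter-Glo luminescence.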
HT1080-NT tox: kills 2HG-producing HT-1080-NT fibrosarcoma cells. HT-1080-NT fibrosarcoma viability, CellTiter-Glo ATP luminescence, 48 h. Potency, µM (doses to about 46.1 µM), usual class: cytotoxic. actives 1.6% (n = 360,000). AID 686970;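 further: NT is the 2HG producing partner of a matched IDH1 knockdown line; nearly all actives have a fitted effect of over 55% in size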
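750 cells/well, RPMI + 5% FBS; 2 h settle, compound pin-transfer, 48 h at 37 degrees C. CellTiter-Glo 10 min RT, luminescence. Normalized to DMSO and media-only wells.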
Hits are given with their value; - = inactive; ? = inconclusive; . = no result shown; ! = not active in a repeat. Shown are actives, neighbours in structure and some others; about 19% of the full set was active somewhere. Unless noted, the call rests on the fitted dose curve; in most records, active means well fitted curve in the direction sought with a large enough effect; inconclusive means small, poorly fitted or top-dose-only effect, or another doubt; inactive means no such curve, though single readings can be large; an effect the other way counts as inactive or inconclusive.

SMILES	TDP1 cell noCPT	HT1080 IDH1KD tx	IL1B secr inh	TDP1 cell CPT	HT1080-NT tox
Cc1ccc(/C=C/S(=O)(=O)NCCC(=O)NCc2ccccc2F)cc1	-	-	-	-	-
O=c1[nH]c2cc(C(F)(F)F)c(N3CCOCC3)cc2n(CP(=O)(O)O)c1=O	-	.	.	-	.
CC(C)Oc1ccc(C(=O)N2CCC(c3nc4ccccc4o3)CC2)cc1	18µM	.	.	?	.
CCOC(=O)N1CCN(C(=O)C[C@@H]2C[C@@]3(C(=O)OC)CC(C)(C)CC=C3N(Cc3cccc4ccccc34)C2=O)CC1	18µM	?	-	16µM	?
COc1cc(C)ccc1OCCSc1nc2ccc(NC(=O)c3ccc(F)cc3)cc2s1	8.2µM	.	.	?	.
CCCN(CCC)S(=O)(=O)c1cc2c3c(c1)CCN3C(=O)CC2	-	-	-	-	-
O=C(NCc1cnn(-c2ccccc2)c1)C1CCC(=O)N(C2CC2)C1 (centres undefined)	-	-	-	-	-
CCN(CC)C(=O)C1CCCN(Cc2ccc3ccccc3c2)C1 (centres undefined)	-	-	-	-	-
CCOc1ccc2oc(C(=O)NCC(c3ccco3)N(C)C)c(C)c2c1 (centres undefined)	23µM	-	-	16µM	-
c1ccc(COC2COC3C(OCc4ccccc4)COC23)cc1 (centres undefined)	-	-	-	-	-
COc1ccc(CNCCNC(=O)c2cccs2)c(OC)c1OC	-	-	-	-	-
Cc1sc2ccccc2[n+]1CCC[n+]1c(C)sc2ccccc21	1.8µM	.	.	2µM	.
CCOc1cccc(C2C=C(c3ccc4c(c3)OCO4)NC(c3ccc(Br)cc3)N2)c1O (centres undefined)	15.8µM	.	.	?	.
CCCSc1nc2sc3c(c2c(=O)n1Cc1ccccc1)CC(C)(CC)OC3 (centres undefined)	12µM	.	.	18µM	.
CCOC(=O)C1CCCN(C(=O)c2cc(S(=O)(=O)Nc3ccccc3OC)ccc2C)C1 (centres undefined)	?	-	-	-	-
Cc1cc(N2CCN(c3ccccc3)CC2)nc(N)n1	-	-	-	-	-
CCOc1cccc(C(=O)N(Cc2ccco2)C2CCS(=O)(=O)C2)c1 (centres undefined)	-	-	-	-	-
CC(C(=O)N(C1CC1)C1(C(=O)Nc2ccccc2)CCCC1)N1C(=O)c2ccccc2C1=O (centres undefined)	-	-	-	-	-
Cc1c(CC(=O)NCC(C)C)c(=O)oc2cc3c(cc12)CCC(C)(C)O3	18.4µM	-	?	16.4µM	-
COc1cc(CC(=O)N/N=C/c2ccc([N+](=O)[O-])cc2)c([N+](=O)[O-])cc1OC	?	-	-	-	-
Cc1ccc(OCC(=O)NNC(=O)c2ccc(NC(=O)C3CC3)cc2)c(C)c1	-	-	-	-	-
Cc1ccc(C2CCN(C(=O)Nc3ccc(F)cc3)C2)cc1 (centres undefined)	?	-	-68	-	-
Cc1cccc(/C=N/NC(=O)c2cc(C3CC3)nc3ccccc23)n1	-	-	-	-	-
O=C(CN1C(=O)/C(=C/c2cccc(Br)c2)SC1=S)NC1=NCCS1	-	-	-	-	-
CCOc1ccc(/C=N/N2C(=O)C(CC(=O)Nc3ccc(F)cc3F)SC2=NC)cc1OC (centres undefined)	?	-	-	?	-
SMILES	TDP1 cell noCPT	HT1080 IDH1KD tx	IL1B secr inh	TDP1 cell CPT	HT1080-NT tox
Cc1cc(C)nc(N/C(=N\S(=O)(=O)Cc2ccccc2)Nc2ccccc2Br)n1	21µM	?	-	21µM	-
CC1=C(C(=O)Nc2ccccc2)C(c2ccccc2C)n2nc(SCC(=O)c3ccc(C)cc3)nc2N1 (centres undefined)	18µM	.	.	5.8µM	.
Cc1cnc2nc(-c3ccccc3)ccc2c1	?	-	-	?	-
CCc1ccccc1NC(=O)C1CCCN(c2nnc(-n3c(C)ccc3C)s2)C1 (centres undefined)	21µM	.	.	21µM	.
CC(=O)Nc1cc(-c2ccncc2)cn2c(-c3ccccc3)cnc12	16.4µM	-	-	18.4µM	-
Cn1nc(CC(=O)NCc2ccc(C(F)(F)F)cc2)c2ccccc2c1=O	10µM	?	-	29µM	?
C=C(C)CSc1nnc(CCCCCNC(=O)OC(C)(C)C)o1	?	-	-	-	?
CC(=O)C1=C(C)OC(N)=C(C#N)C1c1cccnc1 (centres undefined)	-	-	-	?	-
Cc1ccc(C)c(NC(=O)CN(C)C(C)C(=O)N2CC(C)CC(C)C2)c1 (centres undefined)	?	-	-	-	-
CCCCOc1ccc(C(=O)NCC(=O)NC2CCN(Cc3ccccc3)CC2)cc1	?	-	-	23.1µM	-
CCOC(=O)C(C)Oc1cccc2c(=O)n(CC(=O)NCc3ccc(F)cc3)ccc12 (centres undefined)	0.731µM	0.581µM	-	0.82µM	?
O=C(NCCc1ccc(Cl)cc1)C1CCN(Cc2cc3ccccc3n2Cc2ccccc2)CC1	18.4µM	.	.	23.1µM	.
